# Records with an inconclusive call do not appear. A number with no mark means an inactive call. Calls of active or inactive are those of the source. Calls come from the whole dose curve; as a rule, active = well fitted activation curve with a large enough effect; inconclusive = small, poorly fitted or top-dose-only effect; inactive = flat fitted curve, though single readings scatter.
# Test: qHTS for Inhibitors of Cell Surface uPA Generation: Confirmatory Assay for Cherry-picked Compounds; for inhibition: 0% is about no effect
# Settings: cell surface uPA activity generation, qHTS confirmation; series mostly up to 115 µM; inhibition: at the top concentration
# Method in brief: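 RAW 264.7 cells at 4000/well, incubated overnight, then treated with compounds. After 24 h at 37 C, viability was read by ATPlite luminescence. An increase in signal indicates blocked uPA-dependent LF entry.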
# Potency is the fitted concentration of half-maximal effect.
Compound,inhibition [%],Potency
CC(C)NC(=O)NC(=O)CN1C(=O)NC(Cc2c[nH]c3ccccc23)C1=O (centres undefined),-2.11,–
O=C(NNC(=O)c1cccc(-n2cccc2)c1)c1ccc(F)cc1,-1.92,–
Cn1c(CN2CCCC2)nc2cc(NC(=O)COc3ccccc3)ccc21,-2.79,–
Cc1ccc(C(=O)COc2cc(O)c3c(=O)cc(-c4ccccc4)oc3c2)cc1,-1.83,–
COc1ccc(OC)c(NC(=O)C2CC2c2ccccc2)c1 (centres undefined),-2.61,–
C[C@]12CCC(O)CC1CCC1C2CC[C@]2(C)C(c3cc(C(F)(F)F)n[nH]3)CCC12 (some centres undefined),-3.84,–
COc1ccc(NC(=O)CC(C)CC(=O)NCc2ccccc2)c(OC)c1 (centres undefined),0.142,–
CC1(C)CC(=O)C([N+](=O)[O-])=C(NCCCC(=O)O)C1,1.47,–
COc1cccc(CN(C)C(=O)c2cc(S(=O)(=O)N3CCCC3)ccc2C)c1OC,-1.45,–
O=C(COc1ccc(C(=S)N2CCOCC2)cc1)N1CCOCC1,-1.16,–
CCN(CC)CCCNC(=O)c1cn(C)c(=O)c2c1c1ccccc1n2C,5.19,–
Cc1nc(SCC(=O)NCCN2C(=O)CSC2=O)nc(C)c1C,-1.28,–
CCN(CC)CC(=O)Nc1sc2c(c1C(=O)c1ccccc1OC)CCC2,–,10.4 µM (active)
CC(C)C1Oc2ccccc2N(CC(=O)NC2CCCCC2)C1=O (centres undefined),–,32.9 µM (active)
COc1cc(CN2CCN(S(=O)(=O)c3ccccc3)CC2)cc(OC)c1OC,0.54,–
CCc1ccc(OCC(=O)N(Cc2cccs2)C2CCS(=O)(=O)C2)cc1 (centres undefined),0.364,–
Cc1cc(C)c(S(=O)(=O)N2CCCOC2CNC(=O)C(=O)NCc2cccs2)c(C)c1 (centres undefined),-0.442,–
COc1ccc(/C(C)=N/N2CCOCC2)c(O)c1,1.76,–
Clc1ccccc1N1CCN(c2ncnc3nc[nH]c23)CC1,-0.597,–
Clc1ccc(C2=NN=C3COc4ccccc4N3C2)cc1,-2.4,–

Compound,inhibition [%],Potency
Cc1ccc2sc(NNC(=O)c3ccc4c(c3)OCCO4)nc2c1C,-3.56,–
CC(O)[C@H]1CNC(=O)C(=O)N1CCc1cccc(F)c1 (some centres undefined),0.53,–
Cc1cnc(C(=O)OCC(=O)Nc2ccc3c(c2)OCCO3)cn1,-0.779,–
Cc1ccc2cccc(OCCCOc3ccccc3CO)c2n1,2.51,–
O=C(NC(=O)c1ccccc1)Nc1cccc(S(=O)(=O)N2CCCCC2)c1,-0.931,–
CCN(CC)C(=O)Cn1cc(/C=C(\C#N)C(=O)NC2CC2)c2ccccc21,1.37,–
S=C(Nc1ccccc1Oc1ccccc1)NC1CCCC1,-3.1,–
CCN(CC)S(=O)(=O)c1ccc(C(=O)Nc2nnc(COC)o2)cc1,-1.3,–
COc1ccccc1NC(=O)Cn1ncc2c1-c1ccccc1OC2,-1.12,–
C=CCN1C=C2C(=O)C(C)(OC(=O)c3cnc4ccccc4n3)C(=O)C=C2C=C1/C=C/COC (centres undefined),-0.841,–
CCOc1ccc(C(=O)NCCO)cc1,-1.33,–
Cc1ccc(S(=O)(=O)Nc2nc(C)cc(N/N=C/c3ccc(O)cc3)n2)cc1,-3.07,–
Cc1ccc(C)c(N2N=C(C(=O)N(CC(C)C)c3c(N)n(Cc4ccccc4)c(=O)[nH]c3=O)CCC2=O)c1,-1.48,–
COc1ccc(NS(=O)(=O)c2cc(NS(=O)(=O)c3cc(C(=O)O)ccc3OC)ccc2C)cc1,-0.471,–
CCOCCCn1c(SCC(=O)Nc2cc(OC)ccc2OC)nc2ccccc2c1=O,-3.62,–
COc1ccccc1CNC(=O)CCCn1nc(C)c2c(C)n(-c3ccccc3)nc2c1=O,-2.78,–
O=C(NCCOc1ccc(F)cc1)C1CCN(S(=O)(=O)c2ccccc2)CC1,-1.56,–
CCOC(=O)C1=C(C)N(Cc2ccccc2)C(=O)NC1c1ccc(OC)cc1 (centres undefined),-1.56,–
N/C(=N/OC(=O)c1ccccc1F)c1nonc1N,-2.61,–

# From PubChem BioAssay AID720519 (National Center for Advancing Translational Sciences (NCATS), 2013)
